Screening data deposited in PubChem by Broad Institute.
esBAF inh: SWI/SNF esBAF complex inhibition | mouse ES cells, Bmi1-luciferase knock-in reporter, 24 h; 100% = twice the neutral-well signal | reporter increase, % at 12.5 µM | 350,000 tested, 2% active | AID 602393; in the data active = activation above about 40%;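 also: 0% = median of the plate's neutral control wells and 100% = double that signal; a rise in the Bmi1 reporter signal indicates esBAF inhibition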
Vif imaging: HIV Vif inhibition; HEK293T cells, Vif self-association by quenched fluorescence, imaging, 24 h; inhibition, % at 7.49 µM; 340,000 tested, 0.35% active; AID 602346; in the data active = inhibition above about 50%, passing the limit was not always enough
HSF1 inhib: HSF1 inhibition. NIH3T3-HGL HSE-luciferase, MG132-induced, luminescence 8 h; hits give low values. 300,000 tested, 0.77% active. activity change, negative = inhibition, % at 7.5 µM (by protocol);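 active = more than half of replicate wells show activity change below -50%, luminescence cut by over half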;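 also: luciferase reports HSF-1 transcriptional activity via heat shock element; 0% = median of DMSO wells and -100% = zero luminescence signal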
HSF-1 act: increases HSF-1 driven luciferase reporter signal; NIH3T3-HGL HSF-1 luciferase reporter, MG132, 8 h; 100% = twice DMSO control signal; activation, % at 9 µM; 300,000 tested, 1.7% active; AID 504408;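 active = mean replicate activation of at least 50% with a set share of replicates each reaching 50%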;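 also: 0% = median of the neutral control wells and 100% = twice that signal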
Active calls of the source: *; x = no result shown. Sampled rows, rich in hits. Any-hit rate of the full collection: about 3.4%.

SMILES	esBAF inh	Vif imaging	HSF1 inhib	HSF-1 act
Cc1ccc(-c2nn(Cc3ccccc3)cc2C=O)cc1C	87.7*	-13.4	44.6	69.7*
O=C(Cc1cccnc1)N1CCCCN2[C@H](CO)[C@H](c3ccc(C#CC4(O)CCCC4)cc3)[C@H]2C1	5.4	x	x	x
O=C(O)[C@H]1[C@H](CO)[C@H]2Cn3c(ccc(C4=CCCCC4)c3=O)[C@@H]1N2C(=O)Cc1ccccn1	-0.6	x	x	x
COc1ccc2c(c1OC)C(=O)OC2C1c2cc3c(cc2CCN1C)OCO3 (configuration not stated)	-0.6	8.8	-0.9	5.8
COC(=O)[C@@H]1[C@@H](CO)[C@@H]2Cn3c(ccc(-c4ccccc4F)c3=O)[C@H]1N2CC1CCCC1	3.3	x	x	x
COc1ccc(O)c2c(=O)c3c(OC)cc4c(c3oc12)C1C=COC1O4 (configuration not stated)	-20.2	73.1*	-3.1	-0.9
CN1C(=O)C(=Cc2ccc(N3CCCCCC3)o2)C(=O)N(C)C1=S	40.8*	28.1	x	x
Fc1ccc(CN2CCN(c3ccc(Cl)cc3)CC2)cc1	x	1.9	0.6	-19.4
COC(=O)[C@@H]1[C@@H](CO)[C@@H]2Cn3c(ccc(-c4ccncc4)c3=O)[C@H]1N2CCc1ccccc1	-0.4	x	x	x
CC(=O)c1ccc(OC(=O)N(C)c2ccccc2)cc1	x	0.0	-3.7	7.6
Cc1ccc(-c2nn(Cc3ccccc3)cc2C(=O)O)cc1	5.3	-4.2	-6.0	4.9
CC=Cc1ccc2n(c1=O)C[C@H]1[C@H](CO)[C@@H](C(=O)N(C)C)[C@@H]2N1C (mixture of isomers)	-3.8	x	x	x
COC(=O)C1=C(C(=O)OC)C2OC1c1cc3ccccc3cc12	x	28.3	58.9*	58.9*
Cc1ccc(Cn2cc(C=O)c(-c3ccc(F)cc3)n2)cc1	33.2	-20.5	21.3	57.5*
CC(C)(C)NC(=O)NC(=O)CN1CC=C(c2ccccc2)CC1	0.1	-0.9	12.3	60.8*
CCCCn1c(C)c(C(=O)OCC)c2c(CN3CCCC3)c(O)ccc21	-11.8	-10.3	0.7	6.8
N#Cc1ccc(-c2ccc([C@H]3[C@@H](CO)N4CCCCN(C(=O)Cc5ccccc5)C[C@@H]34)cc2)cc1	-2.1	x	x	x
CCCCn1c(C)c(C(=O)OCC)c2c(CN3CCOCC3)c(O)ccc21	1.9	-10.4	56.2	72.3*
COc1cc(OC)c2c(c1)OCC1CON(C)C21 (configuration not stated)	x	-7.3	-78.0*	-80.8
COC(=O)[C@H]1[C@H](CO)[C@H]2Cn3c(ccc(C4=CCCCC4)c3=O)[C@@H]1N2C(=O)NC(C)C	-0.2	x	x	x
COc1ccc2c(c1)[C@@]13CCC=C[C@H]1[C@@H](C2)NCC3	0.2	61.2*	x	x
Cc1nn(CC(C)C)c(Cl)c1C(=O)NC1CCC(C)CC1 (configuration not stated)	66.2*	4.2	15.4	21.6
CC(=O)c1ccc(-c2ccccc2)cc1	33.7*	-0.5	3.7	16.8
Cc1ccc(-c2nn(Cc3ccccc3)cc2C=O)cc1	x	-5.2	44.4	53.3*
COC(=O)C1=C(c2ccc3ccccc3c2)C[C@@H]2CC[C@H]1N2C	0.0	0.5	x	x
SMILES	esBAF inh	Vif imaging	HSF1 inhib	HSF-1 act
COC(=O)[C@@H]1[C@@H](CO)[C@@H]2Cn3c(ccc(-c4cccnc4)c3=O)[C@H]1N2CCc1ccccc1	2.6	x	x	x
CN1CCN(Cc2ccc3ccccc3c2)CC1	1.7	0.5	-5.9	6.8
c1ccc(CN2CCc3nc4ccccc4cc3C2)cc1	52.5*	-11.4	11.7	17.3
COc1ccc2c(CN3CC=C(c4ccccc4)CC3)cc(=O)oc2c1	x	-2.9	-3.6	4.4
COc1ccc2c(c1)C13CCN(C)C(C2)C1CCC1(C3)OCCO1 (configuration not stated)	x	10.2	4.3	4.3
O=c1cccc2n1CC1CC2CN(c2nc(N3CCCCC3)nc(N3CCCCC3)n2)C1 (configuration not stated)	x	0.4	16.8	58.4*
CCCNC(=O)N1[C@@H]2Cn3c(ccc(-c4ccccc4OC)c3=O)[C@H]1[C@@H](C(=O)O)[C@@H]2CO	-0.1	x	x	x
CC1CN=C(Nc2ccccc2)S1 (configuration not stated)	-5.0	-1.3	7.5	52.4*
COC(=O)[C@@H]1[C@@H](C(=O)OC)C2(c3ccccc3-c3ccccc32)N(c2ccc(Cl)cc2)N1C#N	x	-4.0	-95.8*	-95.6
Cc1cccc(S(=O)(=O)N2[C@@H]3c4ccc(-c5cccc(F)c5)c(=O)n4C[C@H]2[C@H](CO)[C@H]3C(=O)O)c1	0.4	x	x	x
CCCN1[C@@H]2Cn3c(ccc(-c4ccc(F)cc4)c3=O)[C@H]1[C@@H](C(=O)OC)[C@@H]2CO	3.5	x	x	x
CCNC(=O)C1OC(n2cnc3c(N)ncnc32)C(O)C1O (configuration not stated)	-13.4	50.7*	-12.3	-25.8
CN(C)C(=O)[C@H]1[C@H](CO)[C@H]2Cn3c(cccc3=O)[C@@H]1N2CC1CC1	-4.9	x	x	x
Fc1cccc(F)c1CN1CCN(c2ccc(Cl)cc2)CC1	10.5	x	15.4	59.9*
C=CCn1c(O)c(C(CC)=Nc2ccc3c(c2)CCC3)c(=O)[nH]c1=O	x	-3.7	30.2	74.0*
c1ccc2oc(-c3ccc4c(c3)CNCc3cnnn3-4)cc2c1	66.1*	10.8	x	x
O=C(Cc1cccnc1)N1CCCCN2[C@H](C1)[C@H](c1ccc(C#CC3(O)CCCC3)cc1)[C@@H]2CO	-2.4	x	x	x
c1cc2c(cc1N1CCCCC1)CNCc1cnnn1-2	-0.8	-7.7	x	x
CCNC(=S)N(C)CCc1cc2c(c(OC)c1C=C1C(=O)N(C)C(=O)N(C)C1=O)OCO2	6.1	0.4	-84.5*	-88.2
COc1cc(C2c3cc4c(cc3CC3COC(=O)C32)OCO4)cc(OC)c1O (configuration not stated)	x	60.3*	x	x
Cc1cc(C(=O)OCC(=O)Nc2ccccc2F)c(C)n1C1CC1	56.6*	10.0	x	x
CNC(=S)N(C)CCc1cc2c(c(OC)c1/C=C1/C(=O)NC(=O)N(C)C1=O)OCO2	-2.2	-2.7	-0.7	6.2
COC(=O)[C@@H]1[C@@H](CO)[C@@H]2Cn3c(ccc(-c4ccccc4)c3=O)[C@H]1N2CCc1ccccc1	-2.1	x	x	x
COC(=O)C[C@]1(C(=O)OC)CN(C#N)N(c2ccc(Cl)cc2)C12c1ccccc1-c1ccccc12	x	57.2*	-94.2*	-93.7
CN[C@H]1C[C@H]2O[C@@](C)([C@H]1OC)n1c3ccccc3c3c4c(c5c6ccccc6n2c5c31)C(=O)NC4	x	x	-85.2*	-87.8
CC(=O)OC1(c2ccccc2)CCN(C)C2CCCCC21 (configuration not stated)	-1.0	0.0	-52.2*	-62.2
COC(=O)[C@@H]1[C@@H](CO)[C@@H]2Cn3c(ccc(/C=C/c4ccccc4)c3=O)[C@H]1N2C(=O)C1CCC1	-0.6	x	x	x
COc1ccc2ccc(O)c(CN3CC=C(c4ccccc4)CC3)c2c1	x	3.9	163.8	200.7*
C[C@H]1C[C@@H](C)C(=O)[C@@H]([C@H](O)CC2CC(=O)NC(=O)C2)C1	-68.0	-46.1	-69.3*	-73.0
COc1ccc(C[C@H]2NC[C@H](O)[C@H]2OC(C)=O)cc1	-65.7	-40.2	-74.7*	-76.7
